MgrA-DNA mod = modulators of Staphylococcus aureus MgrA DNA binding; fluorescence polarization; 84,000 tested, 0.13% active; AID 602314; inhibition, % (no concentration beside the values); in the data active = inhibition above about 30%, passing the limit was not always enough;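 note: higher means less MgrA bound to DNA so lower polarization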
Of the large screens only hits and unclear results are named; the others gave an inactive call. The entries come from a sample that favours hits as a whole.

O=C(c1cccc2c1NC(c1ccc(Br)cc1)C1CC=CC21)N1CCOCC1 (centres undefined)	none
Cc1ccc(C)c2c(=O)cc[nH]c12	none
COc1ccc2oc(=O)c(-c3nnc(-c4ccccc4)o3)cc2c1	none
CN(C)c1ccsc1C(=O)NN	none
N#Cc1c(=O)n(O)c2ccccc2[n+]1[O-]	MgrA-DNA mod 48.6
O=C(O)c1cc2ccccc2[nH]c1=O	none
S=C(NCc1ccco1)Nc1ccc2nc(-c3ccccn3)c(-c3ccccn3)nc2c1	none
O=C(O)CC1NC(=O)c2ccccc21 (centres undefined)	none
COC(=O)c1cc2sccc2n1CCC#N	none
CC(C)C1Nc2ccc(C(=O)O)cc2C2C=CCC21 (centres undefined)	none
CC(=O)NN1C(=O)c2cccc3c(N(C)C)ccc(c23)C1=O	MgrA-DNA mod 61
CC(=O)N[C@H]1[C@H](Oc2nc3cc(C)ccc3o2)O[C@H](CO)[C@@H](O)[C@@H]1O	none
O=C(O)C1Nc2ccccc2C2C=CCC12 (centres undefined)	none
Cc1ccc2c(c1C)NC(C(=O)O)C1CC=CC21 (centres undefined)	MgrA-DNA mod 64
O=C(Nc1cccnc1)C1c2ccccc2Oc2ccccc21	none
CC1CN(S(=O)(=O)c2ccc(C(=O)Nc3ccccc3)cc2)CC(C)O1 (centres undefined)	none
CCOc1cc(/C=C2/C(=O)ON=C2C)cc(Cl)c1OCc1ccc(F)cc1	MgrA-DNA mod 54.4
O=C1C=CC(=O)C(Sc2nnnn2-c2ccccc2)=C1	MgrA-DNA mod 74.9
O=C(NC(=O)c1c(Cl)cccc1Cl)Nc1ccccc1Oc1ccc(Cl)cc1Cl	none
C=C(C)C1Cc2cc(/C=C/C(=O)O)c(O)cc2O1 (centres undefined)	MgrA-DNA mod 54
COc1ccc2nc3c(nc2c1)-c1cccc2cccc-3c12	none
CN1C(=O)CC(NCc2ccc(S(N)(=O)=O)cc2)C1=O (centres undefined)	none
N#CC1(C#N)[C@H](c2ccoc2)[C@@H](C(=O)Oc2ccccc2)N2c3ccccc3C=C[C@@H]21	none
O=C(NCCCO)Nc1ccc2nc(-c3ccco3)c(-c3ccco3)nc2c1	MgrA-DNA mod 77.5
O=C(NCc1ccccc1)c1ccc(CN(c2ccccc2)S(=O)(=O)c2ccccc2)cc1	none
CCOc1ccccc1C(=O)N(C)c1ccccc1	none
Cc1ccc(NC(=S)Nc2ccc3nc(-c4ccco4)c(-c4ccco4)nc3c2)cc1	MgrA-DNA mod 80
COC(=O)c1cc(C(=O)OC)c(C(=O)OC)cc1C(=O)OC	none
CC1(C)CC(=O)C2=C(C1)NC1=C(C(=O)CC(C)(C)C1)C2c1cccs1	none
Cc1ccc(C)n1C(CC(=O)O)c1ccsc1 (centres undefined)	MgrA-DNA mod 61.3
O=C(CSc1nnnn1-c1ccccc1)N1c2ccccc2CCc2ccccc21	none
Cc1ccc(C)n1C(CC(=O)O)c1ccc(F)cc1 (centres undefined)	none
COC(=O)C1=C(C)NC2=C(C(=O)CCC2)C1c1ccc(C(=O)O)cc1 (centres undefined)	none
N=Cc1c(C(F)(F)F)[nH]n(-c2nc3ccccc3s2)c1=O	none
O=C(COc1ccccc1)N=Nc1c(O)[nH]c2ccccc12	none
Cc1ccc(-c2nn(-c3ccccc3)cc2/C=C2\SC(=S)NC2=O)cc1	none
COC(=O)c1sccc1O	none
O=C(CCN1CCCCC1)N1N=C(c2ccc(Cl)cc2)CC1c1ccco1 (centres undefined)	none
Cc1cnn(C(=O)c2cc3ccccc3oc2=O)c1	none
COc1cccc(=O)c2c(C)oc(C)c12	MgrA-DNA mod 43.3
O=C1c2ccccc2-c2c(-c3ccccc3)nc3ccccc3c21	none
CCC1CCCCN1C(=O)COc1ncnc2ccccc12 (centres undefined)	none
Cc1ccc(N=Cc2cc3ccccc3nc2Cl)cc1Cl	none
COc1cc(/C=C2\CCc3ccccc3C2=O)cc(OC)c1OC	none
O=C1C=C(C(F)(F)F)c2ccc(NC3CCCCC3)c3cccc1c23	MgrA-DNA mod 56
O=C(Nc1ccc(N2CCOCC2)cc1)Nc1ccc2nc(-c3ccco3)c(-c3ccco3)nc2c1	none
C=Cc1c(C)/c2[n-]/c1=C\c1[n-]c(c(CC)c1C)/C=c1\[n-]c3c(c1C)C(=O)C(C(=O)[O-])C=3c1[n-]c(c(C)c1CCC(=O)[O-])\C=2.[Cu].[Na+].[Na+] (centres undefined)	MgrA-DNA mod 88.0
CCOC(=O)c1ccc(-c2ccc(/C=C3\C(=O)N(c4cccc(Cl)c4)N=C3C)o2)cc1	none
Cn1c(SCC(=O)NC(C)(C)C)nnc1-c1ccccc1	none
COC(=O)CCN1C(=O)/C(=C\c2cccs2)SC1=S	none
O=C(Cc1ccccc1)OCc1ccc(Cl)cc1	none
COC(=O)C1=C(C)N2[C@@H](C=C1)[C@@](C#N)(C(N)=O)[C@@H](c1ccccc1)[C@@H]2C(=O)OC	MgrA-DNA mod 60
COc1cccc2c1C(=O)c1c(O)c3c(c(O)c1C2=O)C[C@@](O)(C(C)=O)C[C@@H]3OC1CC(N)C(O)C(C)O1 (some centres undefined)	MgrA-DNA mod active
O=C(/C=C/c1ccco1)Nc1ccc2c(c1)C(=O)N(c1ccccc1)C2=O	none
c1coc(-c2nc3ccccc3nc2-c2ccco2)c1	none
CC(C)(C)NS(=O)(=O)c1ccc(NC(=O)CN2C(=O)c3ccccc3C2=O)cc1	none
CCOc1ccc(-c2cc(OC)c3c(C)oc(C)c3c(=O)c2)cc1	none
O=C(/C=C/c1ccco1)N1CCn2c(nc3ccccc32)C1	none
O=C(c1ccc(Cn2c(=O)[nH]c3ccsc3c2=O)cc1)N1CCCCC1	none
COc1ccc(-c2ccc(/C=c3\sc4nc5ccccc5n4c3=O)o2)c([N+](=O)[O-])c1	none
O=C(/C=C/c1ccco1)Nc1cccc(NC(=O)/C=C/c2ccco2)n1	none
N#Cc1c(-c2ccccc2)cc(-c2ccco2)c(C#N)c1N	none
CCOC(=O)c1sc(-c2ccc3c(c2)CCO3)nc1C	none
CC(Sc1nnnn1-c1ccccc1)C(=O)O (centres undefined)	none
Nc1cccc2c1C(=O)c1ccccc1-2	MgrA-DNA mod 53
O=C(O)C1Nc2c(I)cccc2C2C=CCC12 (centres undefined)	MgrA-DNA mod 101.3
O=C(Nc1ccccc1Cl)c1ccc2c(c1)C(=O)N(Cc1ccco1)C2=O	none
COc1ccc(C2CC(=O)C3=C(C2)NC(C)=C(C(=O)OC2CCCC2)C3c2ccc3c(c2)OCO3)cc1 (centres undefined)	none
Cc1ccc(-c2ccc(/C=c3\sc4nc5ccccc5n4c3=O)o2)c(Br)c1	none
O=C(c1noc2c1CCCC2)N(C1CCCCC1)C1CCCCC1	none
Cc1cc(=O)oc2cc(OC(=O)C(C)N3C(=O)CCC3=O)ccc12 (centres undefined)	none
Cc1ccc(S(=O)(=O)NC(O)C(=O)c2cccs2)cc1 (centres undefined)	none
CCC1(C)CC(=O)N(c2cc(Cl)cc(Cl)c2)C(=O)C1	none
Cc1ccc(C)c(NC(=O)C2CCCN(C(=O)c3cnn(-c4ccccc4)c3-n3cccc3)C2)c1 (centres undefined)	none
CCc1ccc(-c2nn(-c3ccccc3)cc2/C=C2\SC(=S)NC2=O)cc1	none
CCCCc1ccc(NC(=O)CSc2nnc(N)s2)c(C)c1	none
CCOC(=O)CCc1n[nH]c(=O)[nH]c1=O	none
O=C(c1ccc2c(c1)C(=O)N(Cc1ccco1)C2=O)N1CCOCC1	none
O=C(c1ccc(CS(=O)(=O)c2c(Cl)cccc2Cl)o1)N1CCN(Cc2ccccc2)CC1	none
CCOC(=O)Cc1cc(C)[nH]c1C(=O)OCC	none
COc1ccc(NC(=O)/C(C#N)=C/C=C/c2ccco2)cc1	none
O=c1nc(Oc2cccc(C(F)(F)F)c2)cc(Oc2cccc(C(F)(F)F)c2)[nH]1	none
O=C(CCn1c(=O)sc2ccccc21)Nc1ccccn1	none
N#C/C(=C\C=C\c1ccco1)C(N)=S	MgrA-DNA mod 99.9
CCOC(=O)c1c(N(C)S(C)(=O)=O)sc(C)c1C	none
COc1cc(/C=C2\SC(N)=NC2=O)ccc1OCc1ccc(C)cc1	none
COC(=O)c1cnc(S(=O)CC#N)n1C (centres undefined)	none
O=C(/C=C/c1ccco1)/C=C/c1ccco1	MgrA-DNA mod 98
O=C(c1cccc(C(F)(F)F)c1)N1CC(=O)N(CCc2ccccc2)C(=O)C1	none

Assay outcomes as filed in PubChem BioAssay.
